According to PubChem BioAssay (NCI):
Compounds without any hit were thinned out: in the full panel of roughly 83,000, 20% have a hit.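 The test compound was applied at a single concentration to cells in 96-well plates for 48 hours, and percent growth was recorded.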 Calls of active or inactive are those of the source. Rule for the calls: active = growth percent below 10; inactive = the rest.

Test system: NCI-H226 lung
Test: NCI-60 one-dose screen, 48 h (100 = growth as untreated, 0 = no growth, -100 = all killed)
Details: 10 µM unless noted

Row | SMILES | growth
1 | O=C1Nc2cc(-c3ccc(NS(=O)(=O)c4ccc(F)c(Cl)c4)cc3)ccc2/C1=C/c1ccc[nH]1 | 37% (inactive)
2 | CCOC(=O)/C(F)=C/C1CC1C1CCN(C(=O)OC(C)(C)C)CC1 (configuration not stated) | 95.2% (inactive)
3 | CN1CCN(CCS(=O)(=O)Nc2cc(-c3ccc4ncnc(Nc5ccc(F)c(Cl)c5)c4c3)cnc2Cl)CC1 | 48.9% (inactive)
4 | N#Cc1cc(-c2ccc3ncnc(N4CCc5cc(F)c(Cl)cc54)c3c2)cnc1N | 59.1% (inactive)

Test system: NCI-H322M lung
Test: as above
Details: 10 µM unless noted

Row | SMILES | growth
5 | O=c1ccc(Cn2c(C(F)(F)F)cc3c(Cl)ncnc32)c[nH]1 | 67.2% (inactive)
6 | CC[C@]12C=CCN3CC[C@]4(C(=C(C(=O)OC)C1)Nc1cc(OC)c([C@@H]5[C@H]6O[C@H]6[C@@]6(CC)CC(C(=O)OC)=C7Nc8cc(O)ccc8[C@@]78CCN5[C@@H]68)cc14)[C@@H]32 | 33.6% (inactive)
7 | COc1ccc2[nH]cc(-c3cc4nc(-c5cn(C)c6ncccc56)cc(N)n4n3)c2c1 | 37.1% (inactive)
8 | COc1ccc2[nH]c(=O)cc(-n3ncc(C(=O)/C=C/c4cc(OC)c(OC)c(OC)c4)c3C)c2c1 | 5.89% (active)
9 | COc1ccc(/C=C/c2nc3ccccc3n3c(-c4cccc([N+](=O)[O-])c4)nnc23)cc1 | 41% (inactive)
10 | O=C(Nc1ccc(Cl)c(C(F)(F)F)c1)N1CCN(c2cc(-c3cn(-c4ccccc4)nc3-c3cccc(O)c3)ccn2)CC1 | 14.8% (inactive)
11 | O=C1Nc2ccccc2/C1=C/C(=O)c1cc2ccccc2oc1=O | 102% (inactive)
12 | CN1CCN(C(=O)Oc2cc3c(c4ccccc24)[C@H](CCl)CN3C(=O)c2cc3cc(OCCCN4CCC4)ccc3[nH]2)[C@H]2CSSC[C@H]21 | -13.1% (active)
